PLCg1 inh: inhibitors of human phospholipase C gamma1 | P19174 | purified PLC-gamma1, fluorogenic substrate, fluorescence | inhibition, % at 12.2 µM | 370,000 compounds, 0.84% hits; in the data active = inhibition above about 9.5%
LEDGF integ inh: blocks HIV-1 LEDGF/p75-dependent DNA integration; 370,000 compounds, 0.64% hits; inhibition, % at 3.7 µM; AID 743269; TR-FRET IN-LEDGF/p75 DNA integration, Eu/Cy5;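 active = inhibition above the screen-wide mean plus 3 SD, cut at about 13% in these data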;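 also: signal is the Cy5 over europium emission ratio at 671 and 618 nm; 0% = plate median of compound wells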
UHRF1 MBD2 ctr: UHRF1 methyl-DNA binding inhibition. Q96T88. UHRF1 binding to methylated oligo, TR-FRET. inhibition, % at 4.4 µM. 370,000 compounds, 0.75% hits. AID 687016; in the data active = inhibition above about 21%;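 also: UHRF1 SRA domain binding a hemimethylated CpG hairpin DNA probe; 0% = median of test compound wells and 100% = reference inhibitor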
PLCb3 inh: blocks human PLC-beta3 enzyme activity | Q01970 | Purified PLC-beta3, fluorogenic substrate, fluorescence | inhibition, % at 12.2 µM | 370,000 compounds, 0.18% hits | AID 720704; in the data active = inhibition above about 11%;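 also: 0% = median of compound wells on plate and 100% = full blocker control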
MBD2 inh: MBD2-methylated oligo binding inhibition; Q9UBB5; TR-FRET, MBD2 binding to methylated oligonucleotide; inhibition, % at 4.4 µM; 370,000 compounds, 0.31% hits; in the data active = inhibition above about 13%
Target sequence (Q9UBB5 whole entry, looked up): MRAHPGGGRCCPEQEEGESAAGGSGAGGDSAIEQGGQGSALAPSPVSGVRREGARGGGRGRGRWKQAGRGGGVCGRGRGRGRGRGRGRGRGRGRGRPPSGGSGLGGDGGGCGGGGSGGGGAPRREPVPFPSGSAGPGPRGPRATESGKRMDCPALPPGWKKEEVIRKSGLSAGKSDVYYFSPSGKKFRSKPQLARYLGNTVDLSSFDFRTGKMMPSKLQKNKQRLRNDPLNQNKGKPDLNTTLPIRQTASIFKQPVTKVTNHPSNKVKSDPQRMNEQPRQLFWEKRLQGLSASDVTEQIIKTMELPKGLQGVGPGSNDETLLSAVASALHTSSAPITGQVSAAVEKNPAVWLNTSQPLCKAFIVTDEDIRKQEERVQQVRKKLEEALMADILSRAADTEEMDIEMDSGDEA
Numbers without * were called inactive. Shown are actives, neighbours in structure and some others; about 2.4% of the full set was active somewhere.

SMILES | PLCg1 inh | LEDGF integ inh | UHRF1 MBD2 ctr | PLCb3 inh | MBD2 inh
CCCCN1C(=O)c2ccccc2NC1c1ccc(OC)c(COc2ccc(NC(C)=O)cc2)c1 (stereo not drawn) | -243 | -7 | 1 | -331 | 1
O=C1NC[C@H](Cc2ccccc2)N(C[C@@H]2CCCN2C[C@H](Cc2ccccc2)N2C[C@H](Cc3ccccc3)N(CC3CCCCC3)C(=O)C2=O)C1=O | -4 | -10 | 4 | 4 | 2
O=C(Nc1ccccc1N1CCOCC1)c1ccc(S(=O)(=O)NCc2ccco2)cc1 | 3 | -3 | 4 | -2 | 10
CCOC(=O)N1C(=O)C[C@](Sc2ccc(OC)cc2)(C(=O)N2CCCC2)[C@H]1c1ccc(OC)cc1 | 0 | 1 | 9 | -2 | 4
COC(=O)C1=C(C)N(C)C(=NCc2ccc(OC)cc2)NC1c1cccc(C(F)(F)F)c1 (stereo not drawn) | 1 | 0 | -1 | 3 | -2
CCOc1ccc(-n2c(SCC(=O)Nc3ccc(S(=O)(=O)Nc4nccs4)cc3)nnc2-c2ccco2)cc1 | 1 | -1 | 2 | -1 | -1
O=S(=O)(Nc1c(S(=O)(=O)c2ccccc2)c2nc3ccccc3nc2n1C1CCCCC1)c1ccccc1 | -29 | 33* | 8 | -44 | 2
O=S(=O)(c1ccccc1)N(Cc1nc(-c2ccccc2)no1)C1CCCCC1 | 15* | 1 | 5 | -13 | 1
CCNC(=O)C1CCCN(C(=O)Cc2cccs2)CC1 (stereo not drawn) | -3 | 0 | 24* | -4 | 7
Cc1cc(-c2csc(NC(=O)c3ccc(C#N)cc3)n2)c(C)n1Cc1ccco1 | -17 | 68* | 57* | -37 | 22*
CCN(CCNCC(O)COCc1ccc(Cl)cc1)c1cccc(C)c1 (stereo not drawn) | 8 | 2 | 29* | -7 | -4
O=C(N=Nc1c(O)[nH]c2ccccc12)Nc1ccccc1 | 9 | 1 | -2 | 5 | -3
COc1cc2c(cc1OC)C(=O)Cc1ccc3c(c1CN(C)CC2)OCO3 | -1 | -2 | 1 | -2 | 5
CCc1cc(Cn2nc(-c3ccccc3)cc2C(=O)O)on1 | -1 | 1 | 80* | -1 | 3
O=C(Nn1cnnc1)c1ccc(Cl)c([N+](=O)[O-])c1 | 2 | -3 | 25* | -6 | 0
COc1ccc2c(CN3CCCCC3)cc(=O)oc2c1 | -108 | -1 | 21* | -159 | 8
COC(=O)c1ccc(NC(=O)C2CCCN2C(=O)OCc2ccccc2)cc1 (stereo not drawn) | 3 | 4 | 24* | -2 | 5
CC(C)(C)SCCNS(=O)(=O)c1ccc(F)cc1 | 4 | -2 | 24* | -2 | 1
CC12COC3(P(=O)(c4ccccc4)c4ccccc4)CC1CCC23CP(=O)(c1ccccc1)c1ccccc1 (stereo not drawn) | 2 | -2 | 22* | 4 | 11
O=C(O)CCN1C(=O)/C(=C/c2ccc(F)cc2F)SC1=S | -1 | -3 | -8 | -4 | -7
O=C(O)c1cc(-c2ccccc2)nn1CC1CC(c2cccc([N+](=O)[O-])c2)=NO1 (stereo not drawn) | 9.9* | 3 | 5 | 6 | 2
O=C(CN1C(=O)C2CCCCN2C(=O)c2ccccc21)N1CCCC1 (stereo not drawn) | 1 | -2 | 0 | 0 | -1
CCN(CC)C(=O)Oc1ccc2oc(=O)cc(-c3cc4cccc(OC)c4o3)c2c1 | -35 | -1 | 21* | -63 | 4
CC(C)Oc1ccc2ccccc2c1CNC[C@H]1O[C@@H](n2cnc(C(N)=O)n2)[C@H](O)[C@@H]1O | 1 | 3 | 44* | 4 | 6
COC(=O)[C@]1(Cc2ccccc2)N[C@H](CN(C)S(=O)(=O)c2ccc(C(F)(F)F)cc2)[C@@H]2C(=O)N(Cc3ccccc3)C(=O)[C@@H]21 | -2 | -5 | 1 | 1 | 1
SMILES | PLCg1 inh | LEDGF integ inh | UHRF1 MBD2 ctr | PLCb3 inh | MBD2 inh
COC(=O)[C@]12C[C@H](CC(=O)N3CCCC3)C(=O)N(Cc3ccc(Cl)cc3Cl)C1=C[C@H](COCc1ccccc1)O[C@@H]2C | 5 | -3 | 0 | 3 | 1
COC(=O)c1cc(C#N)c(N2CCOCC2)nc1C | 1 | 0 | -2 | -1 | 4
O=C(OCc1cn(Cc2ccc(F)c(F)c2)nn1)N1CCOCC1 | 2 | 1 | 4 | -6 | -2
C[C@@H]1COc2cc(F)ccc2S(=O)(=O)N1C | 1 | 0 | 0 | 1 | 5
CCCCN(C)C(=O)c1oc(=O)c2ccccc2c1-c1ccc(C)cc1 | 0 | -1 | -2 | 1 | 4
COc1ccc(C2(c3ccc(OC)cc3)NC(=O)N(CC(=O)Nc3ccc(C(N)=O)cc3)C2=O)cc1 | 2 | 5 | 42* | -5 | 10
C[C@H]1[C@@H](OC(=O)Nc2ccc(C(F)(F)F)cc2)CC[C@@]23CCCN2C(=O)CCC[C@@H]13 | 1 | -3 | -2 | 2 | -5
Cc1ccc(-c2cc(C(=O)NN=Cc3cccc4ccccc34)[nH]n2)cc1C | 8 | 4 | 2 | 6 | -8
COCC#Cc1ccc(CC[C@H]2O[C@H]3CC[C@@H](CO)O[C@H]3C[C@H]2n2cc(C3CC3)nn2)cc1 | 0 | 5 | 3 | 4 | 2
CCCC[C@H]1C2CC(OC(=O)NCCCc3ccccc3)C(C2)[C@H]2CCCCN21 (stereo partly drawn) | 2 | 5 | 0 | 4 | -5
Cc1ccc(C(=O)CC(C(=O)O)n2cccn2)cc1 (stereo not drawn) | -2 | 1 | 0 | -1 | 1
CN(C)C=Nc1ccc(Cn2cnc3nc4ccc(Cl)cc4cc3c2=O)cc1 | -37 | 10 | -2 | -42 | -3
O=C(c1ccco1)N(Cc1cccc(F)c1)C1CCS(=O)(=O)C1 (stereo not drawn) | -3 | -4 | 21* | -5 | 6
Cn1cc(P(=S)(N2CCOCC2)N2CCOCC2)cc1P(=O)(N1CCOCC1)N1CCOCC1 | 18* | 8 | 3 | -4 | -4
COC(=O)[C@]12C[C@H](CC(=O)N3CCOCC3)C(=O)N(Cc3ccco3)C1=C[C@H](C(C)(C)C)O[C@@H]2C | 1 | 2 | 5 | 2 | 1
CCc1ccc(CN2CCC(C(=O)Nc3ccc(Oc4ccccc4)nc3)CC2)o1 | 1 | 2 | 43* | -3 | -4
COc1ccc(-c2[nH][nH]c(=O)c2NC(=O)c2ccccn2)cc1 | 1 | -6 | -10 | -1 | -6
COc1ccccc1-c1ccc(SCc2cccc(F)c2)nn1 | -3 | -5 | 58* | -6 | -6
CCN(C(=O)CSc1nnc(-c2cccnc2)n1Cc1ccco1)c1ccccc1C | -1 | 0 | -3 | 0 | -5
CCC1CCC/C1=N\NC(=O)c1ccccc1C (stereo not drawn) | 10* | 7 | 2 | 7 | 3
CCn1c(Cc2cccs2)nnc1SCC(=O)Nc1cccc2ccccc12 | 0 | -2 | 0 | -2 | 2
Cc1cc(C=O)c(C)n1-c1cccc(C(=O)O)c1 | -5 | 2 | 8 | -9 | 4
COC(=O)C1CCC(=S)N1C(=O)c1ccccc1 (stereo not drawn) | 3 | -1 | 27* | 0 | -3

High-throughput results deposited in PubChem by The Scripps Research Institute Molecular Screening Center.
